Bioassay records from PubChem BioAssay.
HPGD inh = inhibitors of human 15-hydroxyprostaglandin dehydrogenase (HPGD); Potency, µM, actives largely listed as inhibitors; P15428; AID 894; hit rate 4.3% among 150,000; purified HPGD, NADH fluorescence kinetic, PGE2 substrate; active = well fitted inhibition curve with a large enough effect, not every such curve was filed as active; inconclusive = small, poorly fitted or top-dose-only effect, or another doubt; inactive = no such curve, though single readings can be large or run the other way
Target sequence (P15428 whole entry, looked up): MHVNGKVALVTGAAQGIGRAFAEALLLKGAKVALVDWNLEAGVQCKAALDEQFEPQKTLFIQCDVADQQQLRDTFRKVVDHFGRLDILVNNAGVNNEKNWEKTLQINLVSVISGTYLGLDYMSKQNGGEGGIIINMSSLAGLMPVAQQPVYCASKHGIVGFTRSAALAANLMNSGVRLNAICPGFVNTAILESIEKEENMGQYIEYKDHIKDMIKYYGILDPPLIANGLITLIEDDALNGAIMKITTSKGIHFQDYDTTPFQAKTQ
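20 nM HPGD preincubated 15 min at room temperature with compound in 50 mM Tris-HCl pH 8, 0.01% Tween 20. Started with 1 mM NAD+ and 30 uM prostaglandin E2; NADH fluorescence (360/450 nm) read 5 times over 30-s intervals, last minus first.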
ALOX12 inhib = inhibitors of human 12-lipoxygenase (ALOX12); purified 12-hLO, xylenol orange hydroperoxide absorbance; AID 1452; hit rate 0.12% among 150,000; Potency, µM (doses to about 57.1 µM), usual class: inhibitors; note: nearly all actives have a fitted effect of over 55% in size
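Purified human 12hLO (150 nM), preincubated 15 min with compound, then 40 uM arachidonic acid for 30 min, room temperature, Hepes pH 7.0 with 0.01% Triton X-100. Hydroperoxide detected by ferrous iron/xylenol orange; 573/405 nm absorbance ratio gives reaction progress.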
ALDH1A1 block = ALDH1A1 (human) enzyme inhibition; P00352; Purified ALDH1A1, NADH fluorescence, propionaldehyde substrate; Potency, µM (highest dose often 75.3 µM), actives largely listed as inhibitors; hit rate 7.3% among 220,000; active = well fitted inhibition curve with a large enough effect, not every such curve was filed as active; inconclusive = small, poorly fitted or top-dose-only effect, or another doubt; inactive = no such curve, though single readings can be large or run the other way
PNC inhibitor = blocks assembly of the perinucleolar compartment; AID 2417; PC3M PTB-GFP, PNC prevalence imaging, 16 h; hits give low values; hit rate 3.1% among 140,000; activity change (PNC), negative = inhibition, % at 10 µM;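 active = readout at or below -70, meaning at least 70% loss of cells showing the perinucleolar compartment, a nuclear body marking cancer cells; inconclusive = readout between -30 and a set limit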
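PC3M cells stably expressing PTB-GFP, 750–1000 cells/well, treated 16 h at 37 °C with compound (23 nl of library stock), in duplicate. After paraformaldehyde fixation and Hoechst stain, imaged at 20x; PNC prevalence scored by image analysis.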
GLA inh pH 4.5 = blocks human alpha-galactosidase A at pH 4.5. P06280. purified enzyme, 4-MU-alpha-Gal fluorescence, pH 4.5. activity change, negative = inhibition, % at 105 µM. 230,000 tested, under 10 active. AID 1467
aGal spleen mod = inhibitors or activators of human alpha-galactosidase in spleen homogenate. P06280. human spleen homogenate, 4MU-alpha-Gal fluorescence, 40 min. Potency, µM (doses to about 80 µM), actives largely listed as inhibitors. hit rate 0.008% among 240,000
Target sequence (P06280 32-429 limits assumed): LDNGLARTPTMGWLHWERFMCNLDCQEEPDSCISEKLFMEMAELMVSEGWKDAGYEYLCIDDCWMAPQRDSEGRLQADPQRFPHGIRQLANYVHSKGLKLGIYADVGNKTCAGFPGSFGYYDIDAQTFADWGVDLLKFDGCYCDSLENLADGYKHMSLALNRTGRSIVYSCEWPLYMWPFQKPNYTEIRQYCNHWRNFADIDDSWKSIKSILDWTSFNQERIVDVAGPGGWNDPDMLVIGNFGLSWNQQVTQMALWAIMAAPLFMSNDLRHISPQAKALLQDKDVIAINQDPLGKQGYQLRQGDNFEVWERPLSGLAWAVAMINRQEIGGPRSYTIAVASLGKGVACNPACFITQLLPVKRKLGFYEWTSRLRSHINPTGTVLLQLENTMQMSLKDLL
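Inhibition or activation of alpha-galactosidase in human spleen homogenate is scored by 4-MU fluorescence after 40 min at 37C, pH 5.0, with 1 mM substrate. AC50s come from concentration-response fitted to the Hill equation.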
Hits are given with their value; - = inactive; ? = inconclusive; . = no result given; [ ] = another dose, or the depositor's remark. Most compounds without a hit are left out; they make up all but 10% or so of the library. Unless noted, calls come from the whole dose curve; as a rule, active = well fitted curve in the direction sought with a large enough effect; inconclusive = small, poorly fitted or top-dose-only effect, or another doubt; inactive = no such curve, though single readings can be large; an effect the other way counts as inactive or inconclusive.

SMILES	HPGD inh	ALOX12 inhib	ALDH1A1 block	PNC inhibitor	GLA inh pH 4.5	aGal spleen mod
COc1ccc(NC(=O)c2cccnc2SC)cc1S(=O)(=O)N1CCCCC1	-	-	-	-	-	-
CCC(C)C(=O)Nc1nc(C)c(-c2csc(Nc3ccc(Cl)cc3)n2)s1 (stereo not drawn)	?	-	22µM	-	-	-
COc1cccc(CN(C)C(=O)Nc2cccc(C(F)(F)F)c2)c1OC	-	-	-	?	-	-
COCCN=c1scc(-c2cccs2)n1/N=C/c1ccc(O)c(O)c1O	.	?	1.1µM	?	-	-
CCCOc1ccc(N2C(=O)CC(N3CCC(C(=O)OCC)CC3)C2=O)cc1 (stereo not drawn)	-	-	?	-	-	-
Clc1ccc(Cc2nn3c(Cn4nnc5ccccc54)nnc3s2)cc1	22µM	-	22µM	?	-	-
CC(=O)OC1CC[C@@]2(C)C(=CC[C@H]3[C@@H]4CC[C@H](C(C)=O)[C@@]4(C)CC[C@@H]32)C1 (stereo partly drawn)	.	.	.	.	.	-
Cc1cc(C)cc(NCC(=O)Nc2c(C)cccc2C)c1	-	-	?	-90	-	-
O=C(O)CNC(=S)N(Cc1ccccc1F)C1CCCCC1	.	.	?	.	-[21.1 µM]	-
COc1ccc(NC(=S)NC(=O)c2ccccc2Cl)cc1	.	.	13µM	.	-	-
COc1ccc(C(=O)Nc2ccc(Cl)cc2C(=O)N2CCCC(C)C2)cc1OC (stereo not drawn)	-	-	?	-	-	-
CN(C(=O)CCc1nc(-c2ccccc2F)no1)c1ccccc1	.	.	-	.	-	-
COc1ccc([C@@H]2[C@@H](O)[C@H](O)[C@@H](C)N2C)cc1OC	-	.	-	.	-	-
NC(=O)C1(N2CCCCC2)CCN(CCCC(=O)c2ccc(F)cc2)CC1	.	.	.	.	.	-
O=[N+]([O-])c1cc(Cl)ccc1-c1nc(-c2ccccc2)no1	14µM	-	-	?	-	-
O=C(CON1C(=O)c2ccccc2C1=O)c1ccccc1	-	-[11.4 µM]	?	.	.	.
Cc1cc(NC(=O)CN2CCOCC2)n(-c2nc3ccccc3s2)n1	-	-	22.4µM	-	-	-
CCCc1cc(C(=O)Nc2cc(Br)ccc2O)no1	?	-	-	?	-	-
Cc1cc(C)n(-c2ccc(Cl)c(C(=O)Nc3ccc(-c4nnc5n4CCCCC5)cc3)n2)n1	1.78µM	-	-	-	-	-
Cc1cccc(CNc2ccnc(-c3ccoc3)n2)c1	?	-	13µM	.	-	-
CC1CC(C)CN(CCOc2cccc(Cl)c2Cl)C1 (stereo not drawn)	-	-	-	?	-	-
CCNC(=O)CC1SC(=Nc2cccc3ccccc23)N(C)C1=O (stereo not drawn)	-	-	-	-	-	-
COC(=O)c1c(NS(=O)(=O)c2cccs2)sc2c1CCCC2	-	-	?	?	-	-
CCn1c(CNC(=O)c2cccs2)n[nH]c1=S	-	-	?	-109	-	-
COC(=O)C1=C(C(=O)OC)[C@@H]2N(C)c3ccc(OC)cc3[C@@]23C[C@@H](C(=O)OC)N(S(=O)(=O)c2ccc(Br)cc2)C3=N1	-	-[11.4 µM]	-[13.5 µM]	.	-	-[17.5 µM]
SMILES	HPGD inh	ALOX12 inhib	ALDH1A1 block	PNC inhibitor	GLA inh pH 4.5	aGal spleen mod
FC(F)(F)c1cccc(NC(=S)NNC(=S)Nc2ccc(Cl)cc2)c1	.	.	.	.	-	-
CC1CCCN(c2nc3c(c(=O)[nH]c(=O)n3C)n2Cc2ccccc2Cl)C1 (stereo not drawn)	-	-	10µM	-87	-	-
NC(=O)C[C@H](N)C(N)=O	-	-[11.4 µM]	-[13.5 µM]	.	.	.
Cc1sc(C(C2C(=O)CC(C)(C)CC2=O)C2C(=O)CC(C)(C)CC2=O)cc1[N+](=O)[O-]	.	.	13µM	.	-	-
CSc1nc(=S)n(Cc2ccccc2)c(C)c1C(C)=O	?	-	?	-	-	-
Cn1cnnc1SCc1ccccc1[N+](=O)[O-]	.	.	.	.	-	-
O=C(c1ccccc1-c1nc(-c2ccccc2)no1)N1CCOCC1	-	-	-	?	-	-
CCC(CC)C(=O)Nc1cccc(C(=O)NCCc2ccc(S(N)(=O)=O)cc2)c1	-	-	-	-101	-	-
COc1ccc(NC(=O)CSC2CC(=O)N(c3ccc4c(c3)OCCO4)C2=O)cc1 (stereo not drawn)	-	-	14µM	-	-	-
NNC(=O)c1oc2ccccc2c1-n1cccc1	.	.	2.2µM	.	-	-
CCOC(=O)c1cc(C(C)(C)C)oc1CNC(=O)c1c(C)oc2c1CCCC2	-	-	18µM	-	-	-
CCOC(=O)c1ccc(N2C(=O)CC(N3CCN(Cc4ccccc4)CC3)C2=O)cc1 (stereo not drawn)	-	-	28µM	-	-	-
Cc1ccc(N2CS(=O)(=O)/C(=C/N(C)C)C2=O)cc1	-	-	-	-	-	-
CCn1c(N2CCN(CC(=O)c3c(C)n(C)c4ccccc34)CC2)nc2c1c(=O)[nH]c(=O)n2C	-	-	?	?	-	-
C=CCN1CC(C(=O)N(CCCN(C)C)C(=O)NCC)CC2c3cccc4[nH]cc(c34)CC21 (stereo not drawn)	.	.	.	.	.	-
O=C(CCl)N(CCCNC(=O)C(F)(F)F)c1ccc([N+](=O)[O-])cc1	.	.	.	.	-	-
O=S(=O)(c1ccc(Nc2ccc(-c3ccc4c(c3)OCCO4)nn2)cc1)N1CCCC1	-	-	?	-	-	-
CCc1ccc2[nH]c(=O)c(CN(CCN(CC)CC)C(=S)NCc3ccco3)cc2c1	.	.	?	.	-	-
CCOC(=O)C1CCN(c2c(C(=O)c3ccccc3)cnc3ccc(Cl)cc23)CC1	.	.	4.5µM	.	-	-
O=C(c1ccc2nc(N3CCOCC3)sc2c1)N1CCCC1	14.1µM	-	-	-	-	-
CCOC(=O)C(CC)Sc1ncnc2nc[nH]c12 (stereo not drawn)	-	-	-	-100	-	-
O=S(=O)(c1cnc(Cl)c(Br)c1)N1CCCCCC1	-	-	8.9µM	-	-	-
N#Cc1c(-c2ccccc2F)cc(-c2cccnc2)nc1N	?	-	?	-96	?	?
Cc1onc(-c2ccccc2Cl)c1C(=O)Oc1cccc2cccnc12	.	.	-	.	-	-
Oc1ccc(O)c(Cc2nc3ccccc3s2)c1	.	.	20µM	.	-	-
SMILES	HPGD inh	ALOX12 inhib	ALDH1A1 block	PNC inhibitor	GLA inh pH 4.5	aGal spleen mod
O=C(NNS(=O)(=O)c1ccccc1)c1cc2cc3ccccc3nc2s1	?	-	-	-106	-	-
CCc1nnc(NC(=O)CSc2nccn2-c2cccc(C)c2C)s1	-	-	16µM	-	-	-
O=C(c1ccncc1)N1CCN(C(=O)c2cccs2)CC1	-	-	-	-	-	-
COc1ccc(NC(=O)C2(c3ccc(NC(=O)c4ccc(OC)cc4)cc3)CCCC2)cc1	.	-	?	-	-	-
O=C(CSc1ncn[nH]1)NC1CC2CCC1C2 (stereo not drawn)	16µM	-	?	-	-	-
O=C(CCN1CCCCC1)NNC(=S)NC(=O)c1ccc(Br)cc1	.	.	28.2µM	.	-	-
